# From PubChem BioAssay (Tox21)
# Values joined by “and” are separate entries in the source; they are usually repeats but may differ in a detail not shown here. Identical values can stand only once. Inconclusive results are not listed. Entries that show only a call come without a potency. The source holds several records for some structures; these can differ, active in one and inactive in another. Active and inactive are the calls of the source. Unless noted, the call rests on the fitted dose curve; in most records, active means well fitted curve in the direction sought with a large enough effect in the repeat runs; inconclusive means weak or mixed curves; inactive means no such curve, though single readings can be large; an effect the other way counts as inactive or inconclusive.
# Experiments:
# [1] = qHTS assay to identify small molecule antagonists of the progesterone receptor (PR) signaling pathway - cell viability counter screen (AID 1346798); further: series mostly up to about 92 µM; nearly all actives have a fitted effect of over 50% in size
# How it was run: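 Following a 4 hr attachment, PR-UAS-bla HEK293T cells in charcoal-stripped FBS medium were exposed to compounds with R5020 for 16 hr; CellTiter-Glo was added and luminescence read after 30 min at room temperature.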
# [2] = qHTS assay to identify small molecule antagonists of the TGF-beta/Smad signaling pathway - cell viability counter screen (AID 1346824); further: nearly all actives have a fitted effect of over 50% in size
# How it was run: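 SBE-bla HEK 293T cells, incubated overnight, then compound plus 0.25 ng/mL TGF-beta1 (stock added) for 5 hr at 37 C. Viability was read in the same wells by CellTiter-Glo luminescence after 30 min at room temperature.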
# [3] = qHTS assay to identify small molecule agonists of the TGF-beta/Smad signaling pathway - cell viability counter screen (AID 1346829); further: top concentration of the series differs between compounds; nearly all actives have a fitted effect of over 45% in size
# How it was run: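 Cytotoxicity counter screen: CellTiter-Glo luminescence (30 min, room temperature) measured in the SBE-bla HEK 293T reporter wells after 5 hr compound treatment at 37 C and the 2 hr substrate step.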
# [4] = qHTS assay to identify small molecule agonists of the TGF-beta/Smad signaling pathway (AID 1346859; active means well fitted activation curve with a large enough effect in the signal ratio in the repeat runs, not every such curve was filed as active; the % refers to the signal ratio; further: potency means the concentration at half of the fitted maximal effect; on activation: series mostly up to about 77 µM)
# How it was run: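 Each well held 4,000 SBE-bla HEK 293T cells incubated overnight before compound addition; 5 hr later the cleavable FRET substrate went on for 2 hr at room temperature, and fluorescence was read at two emissions.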
# [5] = molecular target: Thyrotropin-releasing hormone receptor (Homo sapiens) (UniProt P34981); test: qHTS assay to identify small molecule antagonists of the thyrotropin-releasing hormone receptor (TRHR) signaling pathway (AID 1346877; active means well fitted inhibition curve with a large enough effect in the repeat runs, not every such curve was filed as active; further: series mostly up to about 51 µM)
# Sequence of Thyrotropin-releasing hormone receptor (Homo sapiens) (P34981 whole entry, looked up): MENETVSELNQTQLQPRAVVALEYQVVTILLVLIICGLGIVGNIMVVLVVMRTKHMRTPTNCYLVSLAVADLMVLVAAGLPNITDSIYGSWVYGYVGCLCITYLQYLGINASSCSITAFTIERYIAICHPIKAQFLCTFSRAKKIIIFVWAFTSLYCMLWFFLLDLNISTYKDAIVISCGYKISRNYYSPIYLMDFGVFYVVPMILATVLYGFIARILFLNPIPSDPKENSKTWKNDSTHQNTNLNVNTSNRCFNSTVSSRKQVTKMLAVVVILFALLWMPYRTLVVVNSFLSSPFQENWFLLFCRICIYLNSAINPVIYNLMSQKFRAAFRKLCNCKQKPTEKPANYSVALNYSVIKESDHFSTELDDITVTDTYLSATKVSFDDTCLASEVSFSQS
# How it was run: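 Antagonism is measured as suppression of the calcium response to 1 nM TRH in TRHR-HEK293 cells that have been dye-loaded for 2 h at 37 °C after overnight plating. Each compound is tested at 15 concentrations in triplicate.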
# [6] = molecular target: Thyrotropin-releasing hormone receptor (Homo sapiens) (UniProt P34981); test: qHTS assay to identify small molecule agonists of the thyrotropin-releasing hormone receptor (TRHR) signaling pathway (AID 1346891; calls by dose curve; further: series mostly up to about 58 µM)
# How it was run: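 Screening of agonists relied on calcium signalling in HEK293 cells expressing human TRHR: dye loading 2 h at 37 °C preceded compound addition and a 3-min fluorescence time course.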
# [7] = Human pregnane X receptor (PXR) small molecule agonists, qHTS cell viability counter screen (AID 1346977); further: nearly all actives have a fitted effect of over 50% in size
# How it was run: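 Tox21 qHTS format; PXR-Luc HepG2, 2,000/well, charcoal-stripped FBS 5%. Cpd exposure 24hr. Read: CellTiter-Fluor fluorescence, multiplexed with luciferase.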
# [8] = Caspase-3/7 induction in HepG2 cells by small molecules, qHTS assay (AID 1346978); further: nearly all actives have a fitted effect of over 15% in size
# How it was run: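 Wild-type HepG2 cells, 2,000/well, settled 5 hr at 37 C and 5% CO2, then compound-treated for 17 hr; caspase-3/7 activity read by luminescent Caspase-Glo 3/7 after 30 min at room temperature.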
# [9] = Caspase-3/7 induction in CHO-K1 cells by small molecules, qHTS cell viability counter screen (AID 1346979); further: nearly all actives have a fitted effect of over 35% in size; further: potency means the concentration at half of the fitted maximal effect
# How it was run: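 CellTiter-Fluor viability check, qHTS format: wild-type CHO-K1, 16hr compound treatment, 1hr reagent incubation, fluorescence read.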
# [10] = qHTS assay to identify small molecule agonists of the progesterone receptor (PR) signaling pathway - cell viability counter screen (AID 1346799; calls by dose curve; further: nearly all actives have a fitted effect of over 45% in size; further: potency means the concentration at half of the fitted maximal effect)
# How it was run: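 Here, 3,000 PR-UAS-bla HEK293T cells per well were treated with compounds for 16 hr after a 6 hr preincubation at 37C and 5% CO2; cell viability is the CellTiter-Glo luminescence signal.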
Compound,Potency [1],Potency [2],outcome [3],Potency [4],outcome [5],Potency [6],Potency [7],outcome [8],Potency [9],Potency [10]
COC(=O)NC(=S)Nc1ccccc1NC(=S)NC(=O)OC,inactive,inactive,inactive,inactive,inactive,inactive,inactive,inactive,inactive,
CCC12COCN1COC2,inactive,,inactive,inactive,,,inactive,inactive,inactive,
CC(C)(C)C(O)(CCc1ccc(Cl)cc1)Cn1cncn1 (centres undefined),,,inactive,inactive,inactive,inactive,inactive,inactive,,
COC(=O)c1ccccc1N,inactive,inactive,inactive,inactive,inactive,inactive,inactive,inactive,inactive,
CNC(=O)Oc1ccccc1OC(C)C,inactive,inactive,inactive,inactive,inactive,inactive,inactive,inactive,inactive,
CCC[N+](=O)[O-],,inactive,inactive,inactive,,,inactive,inactive,inactive,19 µM (active) and inactive
CCN(CC)c1ccccc1,inactive,inactive,inactive,inactive,inactive,inactive,inactive,inactive,inactive,
CCCN(CCC)N=O,inactive,,inactive,inactive,inactive,inactive,inactive,inactive,inactive,
Cc1cc(-c2cc(C)c(N)c(C)c2)cc(C)c1N,inactive,,inactive,inactive,,,inactive,inactive,inactive,
CN1C(=O)CN=C(c2ccccc2)c2cc(Cl)ccc21,inactive,inactive,inactive,inactive,inactive,inactive,inactive,,inactive,
COC(=O)c1ccccc1C(=O)OC,inactive,inactive,inactive,inactive,,,inactive,inactive,inactive,
c1ccc2c(c1)oc1ccccc12,inactive,,inactive,inactive,inactive,inactive,inactive,inactive,inactive,
O=C1CCCN1,inactive,inactive,inactive,55.5 µM (active) and inactive,,,inactive,inactive,inactive,
CCN(CC)CCO,inactive,inactive,inactive,inactive,inactive,inactive,inactive,inactive,inactive,
O=S(=O)(c1ccc(Cl)cc1)c1cc(Cl)c(Cl)cc1Cl,inactive,,inactive,inactive,inactive,inactive,inactive,inactive,54.4 µM (active) and 68.6 µM (active),
CCCN(CCC)c1c([N+](=O)[O-])cc(C(F)(F)F)cc1[N+](=O)[O-],inactive,,inactive,inactive,inactive,inactive,inactive,inactive,inactive,
